# Inconclusive results are not listed. Entries that show only a call come without a potency. Activity calls are given as the source filed them. Unless noted, the call rests on the fitted dose curve; in most records, active means well fitted curve in the direction sought with a large enough effect; inconclusive means small, poorly fitted or top-dose-only effect, or another doubt; inactive means no such curve, though single readings can be large; an effect the other way counts as inactive or inconclusive. Residues, ends and D or L forms follow the SMILES beside them. *: point of attachment. Cbz = O=C(OCc1ccccc1)*
# Experiments:
# [1] = target: Metallo-beta-lactamase type 2 (Klebsiella pneumoniae) (UniProt C7C422); assay: qHTS to identify inhibitors of the New Delhi Metallo-beta-lactamase (NDM): assay validation screen against the NCATS LOPAC Collection (AID 1794843); conditions: NDM-1 enzyme, nitrocefin hydrolysis, absorbance 485 nm; series mostly up to 38.4 µM; further: potency means the concentration at half of the fitted maximal effect
# Sequence of Metallo-beta-lactamase type 2 (Klebsiella pneumoniae) (C7C422 whole entry, looked up): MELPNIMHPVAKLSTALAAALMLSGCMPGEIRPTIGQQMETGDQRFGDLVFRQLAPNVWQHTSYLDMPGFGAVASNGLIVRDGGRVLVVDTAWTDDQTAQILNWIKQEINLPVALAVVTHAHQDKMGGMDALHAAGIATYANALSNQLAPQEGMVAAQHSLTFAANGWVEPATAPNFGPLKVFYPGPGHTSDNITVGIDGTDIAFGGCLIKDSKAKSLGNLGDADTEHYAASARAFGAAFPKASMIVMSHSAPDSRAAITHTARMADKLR
# Summary of the method: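 NDM-1 at 2 nM final in 50 mM HEPES pH 7.0 with 1 uM ZnSO4 and 0.01% Tween20 was preincubated with library compounds in DMSO. Nitrocefin (50 uM stock) was then added, and absorbance at 485 nm was read at the kinetic plateau.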
# [2] = target: Glutathione peroxidase 1 (Homo sapiens) (UniProt P07203); assay: Primary qHTS Assay for Inhibitors of Recombinant Selenoprotein Glutathione Peroxidase 1 (GPX1) (AID 1845191); conditions: recombinant GPX1, GR-coupled NADPH fluorescence, 15 min; series mostly up to 48.8 µM; further: nearly all actives have a fitted effect of over 65% in size; further: potency means the concentration at half of the fitted maximal effect
# Sequence of Glutathione peroxidase 1 (Homo sapiens) (P07203 whole entry, looked up): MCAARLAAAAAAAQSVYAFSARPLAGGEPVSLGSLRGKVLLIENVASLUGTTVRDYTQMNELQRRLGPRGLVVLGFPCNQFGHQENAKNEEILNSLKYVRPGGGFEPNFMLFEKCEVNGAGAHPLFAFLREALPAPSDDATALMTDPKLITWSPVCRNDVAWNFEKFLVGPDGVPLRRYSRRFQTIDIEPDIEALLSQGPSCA
# Summary of the method: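 GR-coupled assay: compounds preincubated 30 min at room temperature with GPX1, then reaction started with CHP; final 10 nM GPX1, 1 mM GSH, 0.5 mM CHP, 0.5 mM NADPH, 100 nM GR, 0.01% BSA, pH 7.5 Tris buffer. NADPH fluorescence (340/450 nm) read at 0 and 15 min.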
# [3] = NCATS anti-infectives library activity on HEK293 viability as a counter-qHTS vs the C. elegans viability qHTS (AID 1745854); conditions: HEK293 viability counter-screen; series mostly up to 83.3 µM
# Summary of the method: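 HEK293 cells, 1500 per well, exposed 24 hr at 37C in 5% CO2 to compounds in a 1:5 titration, up to 41.7 uM final. Viability read as CellTiter-Glo luminescence after 10 min at room temperature.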
# [4] = NCATS anti-infectives library activity on the primary C. elegans qHTS viability assay (AID 1745855; calls by dose curve); conditions: C. elegans worm area imaging, day 7; at 41.8 µM (top of the series) unless noted
# Summary of the method: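 Viability is taken from GFP fluorescence of PE254-GFP-FLuc C. elegans imaged by laser cytometry over 7 days. Ten L1 worms per well grow at 21 °C on TOP10 E. coli capsules with titrated compound; levamisole marks toxicity.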
# [5] = target: Phospholipid hydroperoxide glutathione peroxidase GPX4 (Homo sapiens) (UniProt P36969); assay: Primary qHTS Assay for Inhibitors of Recombinant Selenoprotein Glutathione Peroxidase 4 (GPX4) (AID 1845192); conditions: recombinant GPX4, GR-coupled NADPH fluorescence, 15 min; series mostly up to 50 µM; further: nearly all actives have a fitted effect of over 65% in size
# Sequence of Phospholipid hydroperoxide glutathione peroxidase GPX4 (Homo sapiens) (P36969 whole entry, looked up): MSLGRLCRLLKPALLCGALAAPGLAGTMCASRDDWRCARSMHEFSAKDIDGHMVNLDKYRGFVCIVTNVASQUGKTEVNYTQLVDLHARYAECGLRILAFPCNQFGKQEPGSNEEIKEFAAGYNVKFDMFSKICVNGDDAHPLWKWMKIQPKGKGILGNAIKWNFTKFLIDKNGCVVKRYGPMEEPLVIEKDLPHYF
# Summary of the method: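 GR-coupled assay: recombinant GPX4 preincubated 30 min with compound at room temperature; final 200 nM GPX4, 1 mM GSH, 0.5 mM cumene hydroperoxide, 0.5 mM NADPH, 100 nM GR, 0.01% BSA, pH 7.5 Tris. NADPH fluorescence (340/450 nm) read at 0 and 15 min.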
# [6] = Viability counterscreen for antagonist of constitutive androstane receptor (CAR) against the NCATS DSHEA and TCM libraries (AID 1794837); conditions: CAR reporter cell line viability counterscreen, qHTS; series mostly up to 40 µM;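 further: compound exposure lasted 24 h before viability reading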
# Summary of the method: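 HepG2-CYP2B6-hCAR cells, 2,500/well, were exposed 24 hr at 37C to substances together with 48 uM CITCO (final). Viability was read as CellTiter-Fluor fluorescence (Ex/Em 405/540 nm) after 1 hr.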
# [7] = Viability counterscreen for agonist of constitutive androstane receptor (CAR) against the NCATS DSHEA and TCM libraries (AID 1794838); conditions: HepG2 cell viability counterscreen, CAR agonist assay, co-treated with 0.75 µM CAR antagonist; series mostly up to 40 µM;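 further: HepG2 cells with CYP2B6 reporter and hCAR plus 0.75 µM PK11195 antagonist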
# Summary of the method: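 HepG2-CYP2B6-hCAR cells (2,500/well) treated 24 h at 37C with compounds plus 0.75 uM PK11195; viability read by CellTiter-Fluor fluorescence, Ex/Em 405/540 nm.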
# [8] = target: Nuclear receptor subfamily 1 group I member 3 (Homo sapiens) (UniProt Q14994); assay: Primary qHTS for agonist of constitutive androstane receptor (CAR) against the NCATS DSHEA and TCM libraries (AID 1794839); conditions: CAR agonist reporter cells, qHTS luminescence, CAR antagonist co-added at 0.75 µM; series mostly up to 40 µM;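 further: HepG2 cells expressing human CAR with a CYP2B6 reporter plus PK11195 antagonist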
# Sequence of Nuclear receptor subfamily 1 group I member 3 (Homo sapiens) (Q14994 whole entry, looked up): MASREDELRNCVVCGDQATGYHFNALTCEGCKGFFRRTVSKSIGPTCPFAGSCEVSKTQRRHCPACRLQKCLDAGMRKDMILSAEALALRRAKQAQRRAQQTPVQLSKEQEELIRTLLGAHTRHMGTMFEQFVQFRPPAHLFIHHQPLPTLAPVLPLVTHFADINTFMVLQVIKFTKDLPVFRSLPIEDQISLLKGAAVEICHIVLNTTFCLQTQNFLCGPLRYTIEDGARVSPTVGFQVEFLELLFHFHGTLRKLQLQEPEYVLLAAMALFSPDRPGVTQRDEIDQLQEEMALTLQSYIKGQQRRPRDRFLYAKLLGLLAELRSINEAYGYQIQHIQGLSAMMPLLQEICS
# Summary of the method: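 HepG2-CYP2B6-hCAR cells, 2,500/well, attached 5 h, then dosed with 0.75 µM PK11195 (final) for 24 h at 37 °C. Luciferase luminescence read (ONE-Glo); CellTiter-Fluor viability (Ex/Em 405/540 nm) in same wells; CITCO positive control.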
# [9] = HepG2 viability counterscreen (readout 2: ATP content) against the NCATS DSHEA and TCM libraries (AID 1794840); conditions: ATP content luminescence; series mostly up to 27.3 µM
# Summary of the method: (§1)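 HepG2 cells, 1,000/well, attached ~4 h, then exposed ~24 h at 37C to substances. Protease activity read by fluorescence of 25 uM GF-AFC (Ex/Em 380/510 nm) after 30 min; ATP then by CellTiter-Glo luminescence.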
# [10] = HepG2 viability counterscreen (readout 1: protease activity) against the NCATS DSHEA and TCM libraries (AID 1794841); conditions: qHTS concentration series; series mostly up to 27.3 µM;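 further: cells exposed to compounds for about 24 h before the protease read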
# Summary of the method: as §1
smiles,measurement,setting,value
CO/N=C(\C(=O)N[C@@H]1C(=O)N2C(C(=O)O)=C(CSc3nc(=O)c(O)nn3C)CSC12)c1csc(N)n1 (stereo partly specified),Potency,[1],inactive
same,Potency,[2],25.1 µM (active)
CC[N+](CC)(CC)CC(=O)Nc1c(C)cccc1C,Potency,[1],inactive
same,Potency,[2],inactive
NCCCNCCCCNCCCN,Potency,[1],inactive
same,Potency,[2],inactive
Clc1nccc2c1ccc1ccccc12,Potency,[1],inactive
same,Potency,[2],inactive
CNc1ncnc2c1ncn2[C@H]1C[C@H](OP(=O)(O)O)[C@@H](COP(=O)(O)O)O1,Potency,[1],inactive
same,Potency,[2],inactive
c1ccc(C2CN3CCSC3=N2)cc1 (stereo unspecified),Potency,[1],inactive
same,Potency,[2],inactive
CCCCOC(=O)NS(=O)(=O)c1sc(CC(C)C)cc1-c1ccc(Cn2c(CC)nc3c(C)cc(C)nc32)cc1,Potency,[1],inactive
same,Potency,[2],inactive
CCN1C(=O)C=CC1=O,outcome,[3],inactive
same,outcome,[4],inactive [at 83.3 µM]
same,Potency,[1],inactive
same,Potency,[2],inactive
same,Potency,[5],inactive
CN1CCC2(CCN3CCc4c(oc5ccccc45)C3C2)N(C)C1=O (stereo unspecified),Potency,[1],inactive
same,Potency,[2],inactive
Nc1nc2[nH]c(=O)cnc2c(=O)[nH]1,Potency,[1],inactive
same,Potency,[2],inactive
CC(C)[C@H](NC(=O)OCc1ccccc1)C(=O)N[C@H](C=O)Cc1ccccc1 (Cbz-Val-Phe-aldehyde),Potency,[1],inactive
same,Potency,[2],inactive
C=CCNc1ncnc2ccc(Br)cc12,Potency,[1],inactive
same,Potency,[2],inactive
CC[n+]1c(/C=C/C=C2/N(C)c3ccccc3C2(C)C)sc2ccccc21,Potency,[1],inactive
same,Potency,[2],inactive
OC[C@H]1O[C@@H](n2cnc3cncnc32)[C@H](O)[C@@H]1O,Potency,[1],inactive
same,Potency,[2],inactive
O=C(O)/C=C/c1ccc(O)c(O)c1,outcome,[6],inactive
same,outcome,[7],inactive
same,outcome,[8],inactive
same,outcome,[9],inactive
same,Potency,[1],inactive
same,Potency,[2],inactive
C=C1C[C@@]23CC[C@H]4[C@@](C)(CCC[C@@]4(C)C(=O)OC4OC(CO)C(O)C(O)C4O)[C@@H]2CC[C@]1(OC1OC(CO)C(O)C(O)C1OC1OC(CO)C(O)C(O)C1O)C3 (stereo partly specified),outcome,[6],inactive
same,outcome,[7],inactive
same,outcome,[8],inactive
same,outcome,[9],inactive
same,outcome,[10],inactive
same,Potency,[1],inactive
same,Potency,[2],inactive
CCCn1c(=O)c2[nH]c(-c3ccc(S(=O)(=O)O)cc3)nc2n(CCC)c1=O,Potency,[1],inactive
N[C@H]1CONC1=O,outcome,[3],inactive
same,Potency,[1],inactive
same,Potency,[2],inactive
C=C1C[C@@]23CC[C@H]4[C@@](C)(CCC[C@@]4(C)C(=O)O)[C@@H]2CC[C@]1(O)C3,Potency,[1],inactive
same,Potency,[2],inactive
CN1CCc2cc(Cl)c(O)cc2[C@@H](c2ccccc2)C1,Potency,[1],inactive
same,Potency,[2],inactive
Oc1cc(O)c2c(c1)O[C@H](c1ccc(O)c(O)c1)[C@@H](O)C2,outcome,[3],inactive
same,outcome,[4],inactive
same,Potency,[1],inactive
same,Potency,[2],inactive
same,Potency,[5],inactive
COc1cc(/C=C(\C#N)C(=O)Nc2nnc(C(F)(F)F)s2)ccc1OCc1ccc(C(F)(F)F)cc1C(F)(F)F,Potency,[1],inactive
same,Potency,[2],inactive
CC(/C=C/c1cccc(Oc2ccc(F)cc2)c1)N(O)C(N)=O (stereo unspecified),Potency,[1],inactive
same,Potency,[2],inactive
CC[C@H](NC(=O)c1c(C)c(-c2ccccc2)nc2ccccc12)c1ccccc1,Potency,[1],inactive
same,Potency,[2],inactive
COCc1nc2c([nH]1)c(=O)n(C)c(=O)n2CC(C)C,Potency,[1],inactive
same,Potency,[2],inactive
CCCn1c(=O)c(C)cn2nc(N)nc12,Potency,[1],inactive
same,Potency,[2],inactive
NC(=O)c1ccccc1,outcome,[3],inactive
same,outcome,[4],inactive
same,Potency,[1],inactive
same,Potency,[2],inactive
same,Potency,[5],inactive
c1ccc2c(c1)CCC[C@H]2Nc1nc2ccccc2[nH]1,Potency,[1],inactive
same,Potency,[2],inactive
Nc1ncnc2c1nc(Sc1ccc(Cl)cc1)n2[C@H]1OC2COP(=O)(O)O[C@@H]2C1O (stereo partly specified),Potency,[1],inactive
same,Potency,[2],inactive
CN(C)S(=O)(=O)c1ccc2c(c1)/C(=C/c1cc3c([nH]1)CCCC3)C(=O)N2,Potency,[1],inactive
same,Potency,[2],inactive
CCCc1c(OCCCOc2ccc(OCC(=O)O)cc2)ccc(C(C)=O)c1O,Potency,[1],inactive
same,Potency,[2],inactive
CCCn1c(=O)c2[nH]c(C3CCCC3)nc2n(CCC)c1=O,Potency,[1],inactive
same,Potency,[2],inactive
O=C1Nc2ccc(I)cc2/C1=C/c1cc(Br)c(O)c(Br)c1,Potency,[1],inactive
same,Potency,[2],inactive
O=C(O)C1=CC(=C(c2ccc(O)c(C(=O)O)c2)c2ccc(O)c(C(=O)O)c2)C=CC1=O,Potency,[1],1.26 µM (active)
N[C@@H](Cc1c[nH]c2ccccc12)C(=O)O,Potency,[1],inactive
same,Potency,[2],inactive
NCCC1CCCC(CCN)N1 (stereo unspecified),Potency,[1],inactive
same,Potency,[2],inactive
Cc1nc2n(c(=O)c1CCN1CCC(c3noc4cc(F)ccc34)CC1)CCCC2O (stereo unspecified),Potency,[1],inactive
same,Potency,[2],inactive
CCCCCCCCCCC(C)(C)C(=O)Nc1c(OC)cc(OC)cc1OC,Potency,[1],inactive
same,Potency,[2],inactive
CCCCC[C@H](CC(=O)NO)C(=O)N[C@H](C(=O)N1CCC[C@H]1CO)C(C)C,Potency,[1],inactive
same,Potency,[2],inactive
same,Potency,[5],inactive
